Values joined by “and” are separate entries in the source; they are usually repeats but may differ in a detail not shown here. Identical values can stand only once. About 2,000 (36%) of roughly 5,500 compounds were called active. Roughly 18% stayed inconclusive and do not appear here. No stated cut-off is given here; in the data, active means normalized growth mostly below about 0.91 (no sharp cut-off); inconclusive means no clear call, values can overlap the other calls; inactive means mostly above about 0.92. Some of the results follow.
Test: chemical genetic growth profiling, strain panel (AID 1159580);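 further: tested at 20 µM; growth read once vehicle control cultures reached saturation at 30 °C; 1 = growth at the plate median or of vehicle wells; lower values mean less growth of the strain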
Settings: S. cerevisiae deletion strains, growth OD

Measured: normalized growth

COP(=S)(OC)SCn1nnc2ccccc2c1=O
inactive: locus YAL013W, strain DEP1, active compounds read low 0.987 | locus YAL021C, strain ccr4, active compounds read low 1 | locus YAL026C, strain drs2, active compounds read low 1 | locus YAL030W, strain snc1, active compounds read low 1.03 | locus YBL061C, strain skt5, active compounds read low 1.01 | locus YBR009C, strain hhf1, active compounds read low 1 | locus YBR021W, strain FUR4, active compounds read low 0.887 | locus YBR023C, strain chs3, active compounds read low 0.997 | locus YBR171W, strain sec66, active compounds read low 1.01 | locus YBR229C, strain ROT2, active compounds read low 0.955 | locus YBR231C, strain swc5, active compounds read low 1 | locus YBR279W, strain paf1, active compounds read low 0.992 | locus YCL011C, strain gbp2, active compounds read low 1 | locus YCL016C, strain dcc1, active compounds read low 0.994 | locus YCL029C, strain bik1, active compounds read low 0.974 | locus YCL061C, strain MRC1, active compounds read low 0.996 | locus YCL069W, strain vba3, active compounds read low 1.02 | locus YCR088W, strain abp1, active compounds read low 1.02 | locus YDL005C, strain med2, active compounds read low 1 | locus YDL035C, strain GPR1, active compounds read low 0.921 | locus YDL040C, strain nat1, active compounds read low 1.01 | locus YDL074C, strain BRE1, active compounds read low 0.9 | locus YDL101C, strain DUN1, active compounds read low 0.966 | locus YDL134C, strain PPH21, active compounds read low 0.985 | locus YDL185W, strain tfp1, active compounds read low 0.948 | locus YDL192W, strain arf1, active compounds read low 0.976 | locus YDR001C, strain nth1, active compounds read low 1.02 | locus YDR069C, strain doa4, active compounds read low 0.96 | locus YDR101C, strain arx1, active compounds read low 0.986 | locus YDR137W, strain rgp1, active compounds read low 0.985 | locus YDR150W, strain NUM1, active compounds read low 0.971 | locus YDR159W, strain sac3, active compounds read low 0.927 | locus YDR162C, strain NBP2, active compounds read low 0.963 | locus YDR195W, strain ref2 1.06 | locus YDR297W, strain sur2, active compounds read low 0.998 | locus YDR318W, strain mcm21, active compounds read low 0.972 | locus YDR334W, strain swr1, active compounds read low 1.01 | locus YDR335W, strain msn5, active compounds read low 1 | locus YDR388W, active compounds read low 0.979 | locus YDR392W, strain spt3, active compounds read low 1.03 | locus YDR502C, strain sam2, active compounds read low 0.98 | locus YEL003W, strain gim4, active compounds read low 0.984 | locus YEL037C, strain rad23, active compounds read low 1.01 | locus YEL061C, strain CIN8 (second series), active compounds read low 1.01 | locus YEL061C, strain CIN8, active compounds read low 0.985 | locus YER015W, strain faa2, active compounds read low 1 | locus YER016W, strain bim1, active compounds read low 1.02 | locus YER110C, active compounds read low 0.97 | locus YER111C, strain swi4, active compounds read low 0.996 | locus YER155C, strain BEM2 (second series), active compounds read low 0.999 | locus YER155C, strain BEM2, active compounds read low 0.993 | locus YER167W, strain BCK2, active compounds read low 0.989 | locus YFR010W, strain ubp6, active compounds read low 0.98 | locus YGL078C, strain dbp3, active compounds read low 0.997 | locus YGL086W, strain mad1, active compounds read low 0.992 | locus YGL167C, strain pmr1, active compounds read low 0.992 | locus YGL173C, strain kem1, active compounds read low 1 | locus YGL227W, strain vid30, active compounds read low 0.997 | locus YGL240W, strain doc1, active compounds read low 0.904 | locus YGL248W, strain PDE1, active compounds read low 0.953 | locus YGL253W, strain hxk2, active compounds read low 0.993 | locus YGR078C, strain PAC10, active compounds read low 0.953 | locus YGR135W, strain pre9, active compounds read low 0.969 | locus YGR229C, strain SMI1, active compounds read low 0.956 | locus YGR252W, strain gcn5, active compounds read low 0.824 | locus YHR013C, strain ard1, active compounds read low 0.913 | locus YHR027C, strain rpn1, active compounds read low 1.02 | locus YHR030C, strain SLT2, active compounds read low 0.973 and 0.958 | locus YHR079C, strain IRE1 (second series), active compounds read low 0.983 | locus YHR079C, strain IRE1, active compounds read low 0.979 | locus YHR094C, strain hxt1, active compounds read low 0.99 | locus YHR129C, strain ARP1, active compounds read low 0.967 | locus YHR142W, strain chs7, active compounds read low 0.987 | locus YHR200W, strain rpn10, active compounds read low 0.99 | locus YIL066C, strain RNR3, active compounds read low 0.935 | locus YIL073C, strain SPO22, active compounds read low 0.963 | locus YIL125W, strain kgd1, active compounds read low 0.979 | locus YIR030C, strain dcg1, active compounds read low 0.992 | locus YJL092W, strain hpr5, active compounds read low 1.01 | locus YJL095W, strain BCK1 (second series), active compounds read low 1 | locus YJL095W, strain BCK1, active compounds read low 0.974 and 0.949 | locus YJL115W, strain asf1, active compounds read low 0.991 | locus YJL129C, strain trk1, active compounds read low 1.02 | locus YJL134W, strain LCB3, active compounds read low 0.979 | locus YJL154C, strain vps35, active compounds read low 1.02 | locus YJL164C, strain tpk1, active compounds read low 0.984 | locus YJL166W, strain qcr8, active compounds read low 1.01 | locus YJL168C, strain set2, active compounds read low 0.982 | locus YJL187C, strain SWE1 (second series), active compounds read low 0.977 | locus YJL187C, strain SWE1, active compounds read low 1.01 | locus YJR043C, strain POL32, active compounds read low 0.953 | locus YJR066W, strain TOR1, active compounds read low 0.905

From PubChem BioAssay AID1159580 (chemical genetic matrix, 2015)
